# Legend:
# Test in all cases: DAPPL (digital affinity profiling via proximity ligation, sequencing); 10 mM Tris-HCl pH 7.5, 50 mM NaCl, 1 mM DTT, 4% glycerol, room temperature, 30 min; GST-TFs on glutathione beads, 16-mer random dsDNA library, 0.1% formaldehyde crosslink after washing; high values mean tight binding
# [1] = molecular target: T1, FLI1 (Homo sapiens, UniProt Q01543 1-452); settings: protein: recombinant; tags: N-terminal GST; dsDNA, one strand shown
# T1 sequence: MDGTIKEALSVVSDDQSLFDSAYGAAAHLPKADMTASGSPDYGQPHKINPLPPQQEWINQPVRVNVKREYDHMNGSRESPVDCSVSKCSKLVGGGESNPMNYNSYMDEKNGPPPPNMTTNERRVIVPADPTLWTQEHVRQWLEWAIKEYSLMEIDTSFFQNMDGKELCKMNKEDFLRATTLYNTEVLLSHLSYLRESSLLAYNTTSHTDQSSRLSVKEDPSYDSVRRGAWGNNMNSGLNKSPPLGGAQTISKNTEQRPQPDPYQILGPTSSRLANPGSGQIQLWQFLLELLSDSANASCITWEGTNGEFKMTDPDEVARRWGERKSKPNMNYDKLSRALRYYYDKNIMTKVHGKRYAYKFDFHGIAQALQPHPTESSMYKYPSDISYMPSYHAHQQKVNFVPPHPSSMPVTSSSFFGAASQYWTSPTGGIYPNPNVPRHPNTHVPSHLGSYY
# Method in brief: (§1)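 Each value of binding signal is a hexamer's read frequency for a factor divided by the same hexamer's frequency in the tag-only sample. Barcoded, bead-captured GST fusions of human transcription factors made in yeast were pooled with that sample and incubated with 200 nmole of a random double-stranded 16-mer DNA library in Tris/NaCl/DTT/glycerol buffer at room temperature for 30 min. Washing, 0.1% formaldehyde crosslinking, proximity ligation, PCR and Illumina NextSeq500 sequencing followed.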
# [2] = molecular target: T2, ELK1 (Homo sapiens, UniProt P19419 1-428); settings: protein: recombinant; tags: N-terminal GST; dsDNA, one strand shown
# T2 sequence: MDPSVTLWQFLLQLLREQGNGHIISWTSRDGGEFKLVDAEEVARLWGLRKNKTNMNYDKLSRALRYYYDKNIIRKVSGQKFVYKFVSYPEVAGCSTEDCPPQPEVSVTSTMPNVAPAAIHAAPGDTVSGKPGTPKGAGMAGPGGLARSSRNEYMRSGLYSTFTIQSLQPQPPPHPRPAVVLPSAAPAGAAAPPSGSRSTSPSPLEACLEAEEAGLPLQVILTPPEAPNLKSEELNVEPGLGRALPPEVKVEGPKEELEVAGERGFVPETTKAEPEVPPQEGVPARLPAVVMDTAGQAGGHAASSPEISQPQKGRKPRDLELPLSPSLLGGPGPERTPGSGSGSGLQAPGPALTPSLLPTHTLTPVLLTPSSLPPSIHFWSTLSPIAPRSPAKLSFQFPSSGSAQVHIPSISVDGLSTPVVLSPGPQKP
# Method in brief: as §1
# [3] = molecular target: T3, GABPA (Homo sapiens, UniProt Q06546 1-454); settings: protein: recombinant; tags: N-terminal GST; dsDNA, one strand shown
# T3 sequence: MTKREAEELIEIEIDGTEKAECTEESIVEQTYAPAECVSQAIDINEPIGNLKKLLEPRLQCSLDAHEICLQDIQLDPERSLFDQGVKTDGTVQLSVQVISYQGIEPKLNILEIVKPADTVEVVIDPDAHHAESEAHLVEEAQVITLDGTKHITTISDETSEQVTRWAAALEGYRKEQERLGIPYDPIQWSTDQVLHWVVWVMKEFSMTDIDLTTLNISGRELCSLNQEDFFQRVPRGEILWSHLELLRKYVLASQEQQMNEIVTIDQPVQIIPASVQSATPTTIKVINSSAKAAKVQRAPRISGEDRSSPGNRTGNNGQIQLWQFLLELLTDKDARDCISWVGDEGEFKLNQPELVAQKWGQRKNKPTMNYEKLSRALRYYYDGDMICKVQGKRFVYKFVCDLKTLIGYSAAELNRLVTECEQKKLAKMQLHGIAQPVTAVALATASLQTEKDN
# Method in brief: as §1
# [4] = molecular target: T4, ERG (Homo sapiens, UniProt P11308 1-479); settings: protein: recombinant; tags: N-terminal GST; dsDNA, one strand shown
# T4 sequence: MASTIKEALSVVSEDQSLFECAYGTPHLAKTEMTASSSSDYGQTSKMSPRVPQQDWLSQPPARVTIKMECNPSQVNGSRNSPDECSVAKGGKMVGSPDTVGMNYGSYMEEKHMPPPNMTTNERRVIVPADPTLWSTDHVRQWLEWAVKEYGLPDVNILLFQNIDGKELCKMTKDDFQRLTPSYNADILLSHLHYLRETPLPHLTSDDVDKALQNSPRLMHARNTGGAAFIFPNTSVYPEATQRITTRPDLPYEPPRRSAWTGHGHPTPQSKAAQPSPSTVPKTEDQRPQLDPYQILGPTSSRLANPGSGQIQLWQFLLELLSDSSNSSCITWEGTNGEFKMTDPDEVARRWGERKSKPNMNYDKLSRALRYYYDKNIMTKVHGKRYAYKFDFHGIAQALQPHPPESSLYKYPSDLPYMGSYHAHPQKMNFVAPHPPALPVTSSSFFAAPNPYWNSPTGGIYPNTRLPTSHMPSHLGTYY
# Method in brief: as §1
# [5] = molecular target: ELF1 (Homo sapiens, UniProt P32519 1-619); settings: protein: recombinant; tags: N-terminal GST; dsDNA, one strand shown
# Sequence of ELF1 (P32519 whole entry): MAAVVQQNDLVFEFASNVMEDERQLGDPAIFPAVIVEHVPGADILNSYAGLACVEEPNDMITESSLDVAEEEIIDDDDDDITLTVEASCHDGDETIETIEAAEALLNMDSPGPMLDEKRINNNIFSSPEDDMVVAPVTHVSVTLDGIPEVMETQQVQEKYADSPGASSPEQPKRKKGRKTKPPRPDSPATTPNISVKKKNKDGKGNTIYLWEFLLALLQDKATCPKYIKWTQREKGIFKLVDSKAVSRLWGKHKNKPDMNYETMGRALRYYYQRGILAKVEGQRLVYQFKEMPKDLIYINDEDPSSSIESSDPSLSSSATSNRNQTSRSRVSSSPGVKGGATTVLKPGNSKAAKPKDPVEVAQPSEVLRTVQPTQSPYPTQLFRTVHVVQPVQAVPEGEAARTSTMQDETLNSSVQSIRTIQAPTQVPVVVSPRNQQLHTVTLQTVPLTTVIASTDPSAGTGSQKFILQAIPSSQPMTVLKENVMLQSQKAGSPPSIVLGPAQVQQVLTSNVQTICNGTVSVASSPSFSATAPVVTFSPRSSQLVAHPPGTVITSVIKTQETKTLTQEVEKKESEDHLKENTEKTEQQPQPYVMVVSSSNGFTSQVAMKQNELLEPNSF
# Method in brief: as §1
# [6] = molecular target: T5, EHF (Homo sapiens, UniProt Q9NZC4 1-300); settings: protein: recombinant; tags: N-terminal GST; dsDNA, one strand shown
# T5 sequence: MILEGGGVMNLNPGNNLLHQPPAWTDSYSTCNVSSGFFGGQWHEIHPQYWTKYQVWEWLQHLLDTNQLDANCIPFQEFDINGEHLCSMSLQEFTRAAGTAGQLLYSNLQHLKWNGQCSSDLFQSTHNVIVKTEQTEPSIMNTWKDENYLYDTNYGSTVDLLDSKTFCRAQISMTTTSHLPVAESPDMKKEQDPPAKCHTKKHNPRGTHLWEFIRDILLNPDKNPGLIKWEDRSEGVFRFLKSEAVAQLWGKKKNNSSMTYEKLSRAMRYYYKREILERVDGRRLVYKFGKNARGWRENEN
# Method in brief: as §1
# [7] = molecular target: SPI1 (Homo sapiens, UniProt P17947 1-270); settings: protein: recombinant; tags: N-terminal GST; dsDNA, one strand shown
# Method in brief: as §1
# [8] = molecular target: SPIB (Homo sapiens, UniProt Q01892 1-262); settings: protein: recombinant; tags: N-terminal GST; dsDNA, one strand shown
# Sequence of SPIB (Q01892 whole entry): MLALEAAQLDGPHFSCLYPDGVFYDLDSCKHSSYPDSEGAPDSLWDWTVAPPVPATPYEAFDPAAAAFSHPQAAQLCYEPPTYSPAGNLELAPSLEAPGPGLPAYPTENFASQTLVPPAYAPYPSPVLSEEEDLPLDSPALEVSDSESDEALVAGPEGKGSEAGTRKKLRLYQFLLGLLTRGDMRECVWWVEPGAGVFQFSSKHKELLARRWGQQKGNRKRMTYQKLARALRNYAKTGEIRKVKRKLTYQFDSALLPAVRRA
# Method in brief: as §1
# [9] = molecular target: T6, ELK3 (Homo sapiens, UniProt P41970 1-407); settings: protein: recombinant; tags: N-terminal GST; dsDNA, one strand shown
# T6 sequence: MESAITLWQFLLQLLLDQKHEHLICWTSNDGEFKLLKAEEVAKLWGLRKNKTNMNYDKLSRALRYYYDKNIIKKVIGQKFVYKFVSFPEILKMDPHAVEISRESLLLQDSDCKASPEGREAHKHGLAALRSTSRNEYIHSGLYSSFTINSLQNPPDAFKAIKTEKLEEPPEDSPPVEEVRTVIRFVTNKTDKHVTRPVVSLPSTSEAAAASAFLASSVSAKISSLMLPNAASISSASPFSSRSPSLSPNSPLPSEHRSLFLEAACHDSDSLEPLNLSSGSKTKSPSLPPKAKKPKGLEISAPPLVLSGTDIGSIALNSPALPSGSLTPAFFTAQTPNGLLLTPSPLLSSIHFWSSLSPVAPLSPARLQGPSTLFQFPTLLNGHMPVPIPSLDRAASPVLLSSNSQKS
# Method in brief: as §1
# [10] = molecular target: T7, FEV (Homo sapiens, UniProt Q99581 1-238); settings: protein: recombinant; tags: N-terminal GST; dsDNA, one strand shown
# T7 sequence: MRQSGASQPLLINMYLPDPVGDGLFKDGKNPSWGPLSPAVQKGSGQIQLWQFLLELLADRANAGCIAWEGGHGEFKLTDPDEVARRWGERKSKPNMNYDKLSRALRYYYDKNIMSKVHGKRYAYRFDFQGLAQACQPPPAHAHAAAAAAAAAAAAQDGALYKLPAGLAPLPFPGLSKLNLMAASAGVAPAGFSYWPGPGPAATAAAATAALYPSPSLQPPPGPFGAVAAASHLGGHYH
# Method in brief: as §1
# [11] = molecular target: ETV5 (Homo sapiens, UniProt P41161 1-510); settings: protein: recombinant; tags: N-terminal GST; dsDNA, one strand shown
# Sequence of ETV5 (P41161 whole entry): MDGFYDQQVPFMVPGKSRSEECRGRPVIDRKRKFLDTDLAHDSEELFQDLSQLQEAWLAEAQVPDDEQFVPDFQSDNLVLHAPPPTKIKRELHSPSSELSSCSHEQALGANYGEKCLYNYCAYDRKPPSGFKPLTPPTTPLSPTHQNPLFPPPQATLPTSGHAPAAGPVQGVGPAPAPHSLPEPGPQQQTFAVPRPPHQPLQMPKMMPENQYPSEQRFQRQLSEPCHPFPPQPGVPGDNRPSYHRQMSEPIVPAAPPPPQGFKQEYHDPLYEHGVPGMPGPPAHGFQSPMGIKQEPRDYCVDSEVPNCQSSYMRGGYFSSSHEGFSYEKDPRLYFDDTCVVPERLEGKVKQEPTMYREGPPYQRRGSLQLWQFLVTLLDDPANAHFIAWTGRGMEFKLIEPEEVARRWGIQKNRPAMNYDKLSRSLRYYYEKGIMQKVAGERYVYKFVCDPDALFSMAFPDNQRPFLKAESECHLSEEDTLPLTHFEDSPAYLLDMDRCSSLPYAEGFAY
# Method in brief: as §1
# [12] = molecular target: HSF1 (Homo sapiens, UniProt Q00613 1-529); settings: protein: recombinant; tags: N-terminal GST; chain copies: 3; dsDNA, one strand shown
# Sequence of HSF1 (Q00613 whole entry): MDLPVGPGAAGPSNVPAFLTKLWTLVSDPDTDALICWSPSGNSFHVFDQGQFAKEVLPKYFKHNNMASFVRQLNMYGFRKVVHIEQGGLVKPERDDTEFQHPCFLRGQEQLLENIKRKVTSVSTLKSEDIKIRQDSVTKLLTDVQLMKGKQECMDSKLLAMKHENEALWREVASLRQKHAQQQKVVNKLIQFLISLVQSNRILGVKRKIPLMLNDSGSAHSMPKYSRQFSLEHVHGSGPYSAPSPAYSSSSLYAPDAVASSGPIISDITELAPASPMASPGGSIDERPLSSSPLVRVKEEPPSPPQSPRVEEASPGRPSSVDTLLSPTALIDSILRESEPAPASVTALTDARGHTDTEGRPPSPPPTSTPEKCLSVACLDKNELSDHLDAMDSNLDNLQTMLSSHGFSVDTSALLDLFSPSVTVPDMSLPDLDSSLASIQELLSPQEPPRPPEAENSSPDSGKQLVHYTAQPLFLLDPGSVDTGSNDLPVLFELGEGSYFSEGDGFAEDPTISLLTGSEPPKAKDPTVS
# Method in brief: as §1
# [13] = molecular target: T8, SPIC (Homo sapiens, UniProt Q8N5J4 1-248); settings: protein: recombinant; tags: N-terminal GST; dsDNA, one strand shown
# T8 sequence: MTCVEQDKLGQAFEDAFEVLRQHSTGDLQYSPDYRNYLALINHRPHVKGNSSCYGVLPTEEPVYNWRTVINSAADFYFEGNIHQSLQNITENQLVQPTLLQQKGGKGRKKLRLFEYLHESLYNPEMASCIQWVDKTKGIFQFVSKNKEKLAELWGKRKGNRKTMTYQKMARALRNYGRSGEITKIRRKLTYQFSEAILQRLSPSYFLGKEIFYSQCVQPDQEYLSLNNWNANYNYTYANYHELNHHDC
# Method in brief: as §1
# [14] = molecular target: ELF4 (Homo sapiens, UniProt Q99607 1-663); settings: protein: recombinant; tags: N-terminal GST; dsDNA, one strand shown
# Sequence of ELF4 (Q99607 whole entry): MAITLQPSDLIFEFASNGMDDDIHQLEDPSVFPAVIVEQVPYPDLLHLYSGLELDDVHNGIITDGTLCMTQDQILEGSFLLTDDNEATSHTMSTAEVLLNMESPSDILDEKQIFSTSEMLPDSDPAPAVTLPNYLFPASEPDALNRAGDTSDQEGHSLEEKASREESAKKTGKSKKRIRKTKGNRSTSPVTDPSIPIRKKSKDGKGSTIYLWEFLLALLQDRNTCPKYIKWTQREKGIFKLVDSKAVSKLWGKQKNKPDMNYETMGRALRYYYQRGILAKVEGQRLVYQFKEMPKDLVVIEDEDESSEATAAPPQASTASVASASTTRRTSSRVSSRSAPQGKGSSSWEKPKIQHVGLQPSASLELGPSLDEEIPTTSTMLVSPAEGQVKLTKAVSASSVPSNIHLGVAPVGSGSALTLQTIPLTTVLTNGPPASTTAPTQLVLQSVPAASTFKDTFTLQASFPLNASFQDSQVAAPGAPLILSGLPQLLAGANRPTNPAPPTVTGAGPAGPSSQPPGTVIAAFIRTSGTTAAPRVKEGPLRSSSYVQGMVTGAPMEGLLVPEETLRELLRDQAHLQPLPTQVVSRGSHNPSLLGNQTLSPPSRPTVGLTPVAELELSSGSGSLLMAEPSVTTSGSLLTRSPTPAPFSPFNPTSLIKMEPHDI
# Method in brief: as §1
# [15] = molecular target: T9, ELK4 (Homo sapiens, UniProt P28324-2 1-405); settings: protein: recombinant; tags: N-terminal GST; dsDNA, one strand shown
# T9 sequence: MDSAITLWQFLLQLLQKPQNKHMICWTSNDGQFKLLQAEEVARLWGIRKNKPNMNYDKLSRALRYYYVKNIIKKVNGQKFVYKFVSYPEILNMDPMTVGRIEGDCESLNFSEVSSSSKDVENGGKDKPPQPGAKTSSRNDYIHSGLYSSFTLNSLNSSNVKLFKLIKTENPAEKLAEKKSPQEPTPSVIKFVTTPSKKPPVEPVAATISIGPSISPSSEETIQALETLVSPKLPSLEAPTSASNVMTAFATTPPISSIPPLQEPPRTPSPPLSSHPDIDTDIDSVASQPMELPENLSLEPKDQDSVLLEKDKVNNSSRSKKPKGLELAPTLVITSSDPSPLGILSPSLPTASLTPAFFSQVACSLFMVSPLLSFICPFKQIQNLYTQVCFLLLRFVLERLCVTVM
# Method in brief: as §1
# [16] = molecular target: T10, ETV2 (Homo sapiens, UniProt O00321 1-342); settings: protein: recombinant; tags: N-terminal GST; dsDNA, one strand shown
# T10 sequence: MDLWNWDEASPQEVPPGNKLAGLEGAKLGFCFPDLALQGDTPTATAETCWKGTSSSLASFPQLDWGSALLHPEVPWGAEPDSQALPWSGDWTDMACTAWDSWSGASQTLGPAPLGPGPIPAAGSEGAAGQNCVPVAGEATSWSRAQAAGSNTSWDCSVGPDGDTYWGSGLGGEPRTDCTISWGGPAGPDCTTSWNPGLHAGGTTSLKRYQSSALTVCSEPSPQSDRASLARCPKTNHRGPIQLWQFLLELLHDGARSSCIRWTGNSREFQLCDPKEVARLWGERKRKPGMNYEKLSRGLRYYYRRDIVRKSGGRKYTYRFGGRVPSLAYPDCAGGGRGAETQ
# Method in brief: as §1
# [17] = molecular target: T11, ELF3 (Homo sapiens, UniProt P78545 1-371); settings: protein: recombinant; tags: N-terminal GST; dsDNA, one strand shown
# T11 sequence: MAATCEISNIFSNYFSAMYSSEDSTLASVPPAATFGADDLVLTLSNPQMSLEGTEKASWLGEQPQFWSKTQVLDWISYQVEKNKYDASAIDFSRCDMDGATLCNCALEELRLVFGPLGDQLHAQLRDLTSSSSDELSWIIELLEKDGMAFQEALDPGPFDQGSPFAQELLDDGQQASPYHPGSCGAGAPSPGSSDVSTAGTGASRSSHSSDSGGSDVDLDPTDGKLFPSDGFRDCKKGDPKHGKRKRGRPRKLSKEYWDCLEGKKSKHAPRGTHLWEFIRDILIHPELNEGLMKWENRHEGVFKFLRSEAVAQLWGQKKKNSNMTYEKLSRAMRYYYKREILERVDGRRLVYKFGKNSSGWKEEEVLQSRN
# Method in brief: as §1
# [18] = molecular target: ETV1 (Homo sapiens, UniProt P50549 1-477); settings: protein: recombinant; tags: N-terminal GST; dsDNA, one strand shown
# Sequence of ETV1 (P50549 whole entry): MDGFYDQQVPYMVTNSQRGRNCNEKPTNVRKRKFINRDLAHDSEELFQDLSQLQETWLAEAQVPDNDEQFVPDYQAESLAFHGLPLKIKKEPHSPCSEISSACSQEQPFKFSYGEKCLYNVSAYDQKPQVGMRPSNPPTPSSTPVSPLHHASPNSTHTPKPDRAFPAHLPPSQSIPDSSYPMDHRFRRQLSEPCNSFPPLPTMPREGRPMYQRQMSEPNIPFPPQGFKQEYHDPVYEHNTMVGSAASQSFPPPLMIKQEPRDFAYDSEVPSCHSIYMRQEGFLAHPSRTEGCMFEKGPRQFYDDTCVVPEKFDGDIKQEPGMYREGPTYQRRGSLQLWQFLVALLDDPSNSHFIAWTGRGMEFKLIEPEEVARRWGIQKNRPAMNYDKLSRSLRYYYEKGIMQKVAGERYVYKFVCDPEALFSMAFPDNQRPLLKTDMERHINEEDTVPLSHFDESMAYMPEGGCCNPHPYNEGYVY
# Method in brief: as §1
sequence,measurement,setting,value
GGAACT,binding signal,[1],"1.83 fold enrichment (6-mer frequency, TF over GST control)"
same,binding signal,[2],"1.8 fold enrichment (6-mer frequency, TF over GST control)"
same,binding signal,[3],"1.61 fold enrichment (6-mer frequency, TF over GST control)"
same,binding signal,[4],"1.89 fold enrichment (6-mer frequency, TF over GST control)"
same,binding signal,[5],"1.72 fold enrichment (6-mer frequency, TF over GST control)"
same,binding signal,[6],"1.8 fold enrichment (6-mer frequency, TF over GST control)"
same,binding signal,[7],"2.42 fold enrichment (6-mer frequency, TF over GST control)"
same,binding signal,[8],"2.03 fold enrichment (6-mer frequency, TF over GST control)"
same,binding signal,[9],"1.7 fold enrichment (6-mer frequency, TF over GST control)"
same,binding signal,[10],"1.72 fold enrichment (6-mer frequency, TF over GST control)"
same,binding signal,[11],"1.96 fold enrichment (6-mer frequency, TF over GST control)"
same,binding signal,[12],"1.31 fold enrichment (6-mer frequency, TF over GST control)"
same,binding signal,[13],"2.08 fold enrichment (6-mer frequency, TF over GST control)"
same,binding signal,[14],"1.55 fold enrichment (6-mer frequency, TF over GST control)"
same,binding signal,[15],"1.49 fold enrichment (6-mer frequency, TF over GST control)"
same,binding signal,[16],"1.89 fold enrichment (6-mer frequency, TF over GST control)"
same,binding signal,[17],"1.87 fold enrichment (6-mer frequency, TF over GST control)"
same,binding signal,[18],"2.03 fold enrichment (6-mer frequency, TF over GST control)"
